High-throughput results from PubChem BioAssay.
This excerpt belongs to a sample that is enriched for hits.
IMPase Li inh = qHTS Assay for Identifying the Cell-Membrane Permeable IMPase Inhibitors: Potentiation with Lithium; Potency, µM (top dose mostly 59.4 µM), for inactives: at the highest dose activity, negative = IMPase inhibition, hits mostly inhibitors; CHO-M1 cells, IP1 TR-FRET (IP-One), carbachol + lithium; hit rate 0.35% among 210,000;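 further: IP1 builds up when IMPase is blocked and the TR-FRET signal falls; potency means the concentration at half of the fitted maximal effect; plate controls were basal vehicle for no effect and high inhibitor control for full effect; nearly all actives have a fitted effect of over 50% in size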
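Concentration–response in CHO-M1 cells, lithium-potentiated; 30 min at 37C. IP1 detected by competitive TR-FRET after 10 min lysis at RT. Hill-fitted AC50.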
Tb PFK inh-1 = qHTS Assay to Find Inhibitors of T. brucei phosphofructokinase | Potency, µM (top dose mostly 57.5 µM), without a hit: top-dose activity, negative = inhibition, most hits filed as inhibitors | hit rate 0.17% among 330,000 | T. brucei PFK, ADP-Glo luminescence;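 further: potency means the concentration at half of the fitted maximal effect; 0% = uninhibited 1x PFK enzyme wells and -100% = no-enzyme wells; nearly all actives have a fitted effect of over 60% in size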
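Luminescent ADP detection (ADP-Glo, two-step: ATP depletion then ADP-to-ATP conversion for luciferase) reported PFK activity after 45 min room-temperature reaction of 1.25 nM enzyme with 0.5 mM F6P and 0.1 mM ATP at pH 8.0.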
NPSR antagonist = qHTS Assay for Antagonists of the Neuropeptide S Receptor: cAMP Signal Transduction; CHO-NPSR cells, cAMP TR-FRET, antagonist mode; Potency, µM (series often up to 38.3 µM), for inactives: at the top dose activity change, negative = inhibition, actives largely listed as inhibitors; Q6W5P4; AID 1461, 2008; hit rate 1% among 220,000; further: potency means the concentration at half of the fitted maximal effect; on the % scale 0 is the no-effect control and ±100 the full control effect; nearly all actives have a fitted effect of over 50% in size
MBNL1-CUG inh = qHTS Assay for Inhibitors of MBNL1-poly(CUG) RNA binding | Muscleblind-like protein 1 (Homo sapiens), Q9NR56 | TR-FRET MBNL1-His/biotin-(CUG)12 binding, 665/545 ratio | Potency, µM (series often up to 57.5 µM), inactives show at the highest dose activity change, negative = inhibition, most hits filed as inhibitors | hit rate 0.036% among 280,000; active means well fitted inhibition curve with a large enough effect in the signal ratio, with a control signal flat, not every such curve was filed as active; inconclusive means small, poorly fitted or top-dose-only effect, or effect the other way, or a change in a side signal; inactive means no such curve, though single readings can be large or run the other way; the % refers to the signal ratio; further: potency means the concentration at half of the fitted maximal effect; on the % scale 0 is the no-effect control and ±100 the full control effect
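TR-FRET readout: Ex 340 nm, 665/545 nm emission ratio, normalized to buffer-only (basal) and MBNL1-(CUG)12 controls. Complex of MBNL1-His with Biotin-(CUG)12, compounds 92 nM–58 uM, incubated 60 min at room temperature.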
RGS12 GoLoco inh-1 = qHTS Assay for Inhibitors of RGS12 GoLoco Motif Activity (Red Fluorophore) | AID 880, 2007 | Gai1:RGS12 GoLoco peptide FP, rhodamine, 10 min | Guanine nucleotide-binding protein G(i) subunit alpha-1 (Homo sapiens), P63096 | hit rate 0.44% among 230,000 | Potency, µM (series often up to 61.6 µM), for the others: at the top dose activity, negative = inhibition, most hits filed as inhibitors; active means well fitted inhibition curve with a large enough effect, not every such curve was filed as active; inactive means no such curve, though single readings can be large or run the other way; further: potency means the concentration at half of the fitted maximal effect; on the % scale 0 is the no-effect control and ±100 the full control effect; nearly all actives have a fitted effect of over 30% in size
RGS12 GoLoco inh-2 = Confirmation qHTS Assay for Inhibitors of RGS12 GoLoco Motif Activity (Red Fluorophore) | shares compounds with RGS12 GoLoco inh-1 | Gai1/rhodamine-RGS12 GoLoco peptide fluorescence polarization | Potency, µM (highest dose often 57.1 µM), for the others: at the top dose activity, negative = inhibition, actives largely listed as inhibitors | hit rate 50% among 110 | AID 2390, 2010
MBNL1 TRFRET = qHTS Assay for Inhibitors of MBNL1-poly(CUG) RNA binding: Initial hit validation from the primary screen; shares compounds with MBNL1-CUG inh; TR-FRET MBNL1-His / biotin-(CUG)12 binding, 60 min; Potency, µM (top dose mostly 57.6 µM), inactives show top-dose activity change, negative = inhibition, hits mostly inhibitors; hit rate 50% among 140; AID 493199, 2011
MBNL1 AlphaScrn = qHTS Assay for Inhibitors of MBNL1-poly(CUG) RNA binding: Initial hit validation in AlphaScreen assay for MBNL1-(CUG)12 binding; shares compounds with MBNL1-CUG inh; AlphaScreen MBNL1-His / biotin-(CUG)12 binding; Potency, µM (series often up to 57.7 µM), for inactives: at the top dose activity, negative = inhibition, hits mostly inhibitors; hit rate 30% among 140; AID 493205, 2011
Menin-MLL HTRF = qHTS Assay for Inhibitors of MBNL1-poly(CUG) RNA binding: Counterscreen HTRF assay. hit rate 20% among 120. Potency, µM (series often up to 57.6 µM), for inactives: at the highest dose activity, negative = inhibition, most hits filed as inhibitors. His-Menin/biotin-MLL peptide TR-FRET counterscreen. AID 651843, 2012. shares compounds with MBNL1-CUG inh
Tb PFK KinaseGlo = Tb PFK orthogonal confirmatory assay using ATP depletion (Kinase-Glo Plus) as an alternative measure of Tb PFK activity: Hit Validation; shares compounds with Tb PFK inh-1; Tb PFK enzyme, ATP depletion, Kinase-Glo Plus luminescence; Potency, µM (series often up to 57.5 µM), for the others: at the highest dose inhibition; hit rate 47% among 1,100; AID 504636, 2011; calls by dose curve; further: potency means the concentration at half of the fitted maximal effect; nearly all actives have a fitted effect of over 60% in size
Tb PFK inh-2 = Inhibitors of T. brucei phosphofructokinase: Hit Validation | shares compounds with Tb PFK inh-1 | purified T. brucei PFK, ADP-Glo luminescence, 45 min | Potency, µM (highest dose often 57.5 µM), for inactives: at the top dose activity change, negative = inhibition, most hits filed as inhibitors | hit rate 41% among 1,100 | AID 504637, 2011;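 further: potency means the concentration at half of the fitted maximal effect; plate controls were full PFK enzyme control for no effect and no enzyme control for full effect; nearly all actives have a fitted effect of over 60% in size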
* hit, by the source's call; u = inconclusive; x = no result shown; ! = repeats disagree; [ ] = another dose, or the depositor's remark. Unless noted, the call rests on the fitted dose curve; in most records, active means well fitted curve in the direction sought with a large enough effect; inconclusive means small, poorly fitted or top-dose-only effect, or another doubt; inactive means no such curve, though single readings can be large; an effect the other way counts as inactive or inconclusive.

SMILES | IMPase Li inh | Tb PFK inh-1 | NPSR antagonist | MBNL1-CUG inh | RGS12 GoLoco inh-1 | others
CN1C(=O)COc2c(C(=O)N[C@@H]3CN4CCC3CC4)cc(Cl)cc21 | 10% | x | x | x | 1%
N#Cc1cccc(NCC(=O)Nc2ccc3c(c2)OCCO3)c1 | -2% | 21µM* | -3% | -11% | 1% | Tb PFK KinaseGlo=27µM*;Tb PFK inh-2=30µM*
C[N+]12CCC(CC1)C(C#N)(N1CCOCC1)C2 (centres undefined) | -4%[38.3 µM] | 0% | -14%[46.1 µM] | -9% | 2.2µM* | RGS12 GoLoco inh-2=u
C=C1C(O)(c2ccccc2)C2CC[N+]1(C)CC2 (centres undefined) | 3%[38.3 µM] | 4% | -1%[46.1 µM] | -7% | 10µM* | RGS12 GoLoco inh-2=u
C[C@@H]1CC([C@H](O)CC2CC(=O)NC(=O)C2)C(=O)[C@@H](C)C1 (some centres undefined) | 1% | x | x | x | 6%
CCCC[N+]12CCC(CC1)C(=C(c1ccccc1)c1ccccc1)C2 | 26% | 5% | -1%[46.1 µM] | -10% | 7.9µM* | RGS12 GoLoco inh-2=16µM*
O=C(CN1C(=O)/C(=C2\SC(=S)N(CCS(=O)(=O)O)C2=O)c2ccccc21)Nc1cccc(Br)c1 | x | 27µM* | x | 9% | x | Tb PFK KinaseGlo=4.3µM*;Tb PFK inh-2=7.6µM*
Cc1nn(Cc2ccccc2)c(C)c1C(=O)OCC(=O)Nc1cccc(S(N)(=O)=O)c1 | 13% | -4% | -5% | -7% | 8%
c1nc(N2CC2)c2cnn([C@@H]3CCCCO3)c2n1 | 6% | x | x | x | 2%[14.2 µM]
CN1C(CC(=O)c2ccccc2)CCCC1CC(O)c1ccccc1 (centres undefined) | 21% | 2% | -6%[46.1 µM] | 6% | 22µM*! | RGS12 GoLoco inh-2=18%
S=C(NCc1ccc(Cl)c(Cl)c1)NCc1ccco1 | x | 27µM* | x | -2% | x | Tb PFK KinaseGlo=11µM*;Tb PFK inh-2=21µM*
COc1ccc(-n2sc3ccc(F)cc3c2=O)cc1 | x | 6.7µM* | x | x | x | Tb PFK KinaseGlo=u;Tb PFK inh-2=u
CCCCCCC(C)(C)c1ccc([C@@H]2C[C@H](O)CC[C@@H]2CCCO)c(O)c1 | 16% | x | x | x | -4%
NC(N)=Nc1ccc2[nH]c3c(c2c1)C[C@@]1(O)[C@H]2Cc4ccc(O)c5c4[C@@]1(CCN2CC1CC1)[C@H]3O5 | 38% | u | u | x | 2.8µM* | RGS12 GoLoco inh-2=7.9µM*
O=C(Nc1ccc2c(c1)OCO2)c1cccc2c1C(=O)N(Cc1cccnc1)C2 | 27%[38.3 µM] | u | -29%[46.1 µM] | 15% | 4% | Tb PFK KinaseGlo=u;Tb PFK inh-2=u
c1cc2c(cc1[C@H]1OC[C@@H]3[C@H]1CO[C@H]3c1ccc3c(c1)OCO3)OCO2 | 21% | x | x | x | -1%
NNC(N)=S | 3% | x | x | x | -6%
CCOC(=O)C1CCCN(C(=O)Cn2sc3nc(C)cc(C)c3c2=O)C1 (centres undefined) | 29%[38.3 µM] | 1.5µM* | u | -6% | 18µM* | RGS12 GoLoco inh-2=u;Tb PFK KinaseGlo=u;Tb PFK inh-2=3.8µM*
CN(CCc1ccc(Cl)c(Cl)c1)[C@@H]1CCCC[C@@H]1N1CCCC1 | -28% | x | x | x | -4%
Cc1cc(NS(=O)(=O)c2ccc(NC(=O)Cc3ccc([N+](=O)[O-])cc3)cc2)nc(C)n1 | x | 8.5µM* | x | x | x | Tb PFK KinaseGlo=3.8µM*;Tb PFK inh-2=6µM*
Cc1c(C(=O)NCCC2=CCCCC2)oc2ccc(S(=O)(=O)N3CCC4(CC3)OCCO4)cc12 | 23% | 6% | u | 3% | -2%
O=C(OCC(=O)N1CCN(c2cccc(Cl)c2)CC1)c1ccco1 | x | 21µM* | x | x | x | Tb PFK KinaseGlo=24µM*;Tb PFK inh-2=u
COc1ccccc1N1CCN(Cc2ccccc2Cl)CC1 | 24%[38.3 µM] | -3% | -10%[46.1 µM] | u | -5%
O=C(CCC(=O)N1CCOc2ccc(Cl)cc21)NCCN1CCOCC1 | x | u | x | 9% | x | Tb PFK KinaseGlo=u;Tb PFK inh-2=u
N[C@@H](Cc1cc(I)c(O)c(I)c1)C(=O)O | -7% | -4% | -6% | -14% | 3.2µM*! | RGS12 GoLoco inh-2=u
COc1ccc(CC(=O)N2CCN(C)CC2)cc1OC | 25%[38.3 µM] | -2% | -4%[46.1 µM] | 4% | -6%
Cc1o[nH]c(=O)c1C[C@H](N)C(=O)O | 30% | x | x | x | 1%
O=C(CSc1nnc(Cc2ccc(Cl)cc2)o1)Nc1ccccc1 | -1% | u | 6% | 1% | -4% | Tb PFK KinaseGlo=u;Tb PFK inh-2=u
COC(=O)[C@@H]1C[C@H]2CC[C@H](O)C[C@H]2N1CC1CC1 | -4% | x | x | x | 4%
